From the supplement of paper PMC11732987, “Enantioselective OTUD7B fragment discovery through chemoproteomics screening and high-throughput optimisation” (Communications Chemistry, 2025)

Experiments:
Experiment in all cases: log2 ratio of Biotin-Ahx-Ub-VS probe labelling (fragment/DMSO); higher = less target engagement (more negative = stronger competition), active = hit call of the paper (q ≤ 0.05, log2 ratio ≤ -1)
Conditions in all cases: compound concentration: 200 uM; treatment time: 3 h
USP19 = molecular target: T1, USP19 (UniProt O94966)
T1 sequence (whole entry): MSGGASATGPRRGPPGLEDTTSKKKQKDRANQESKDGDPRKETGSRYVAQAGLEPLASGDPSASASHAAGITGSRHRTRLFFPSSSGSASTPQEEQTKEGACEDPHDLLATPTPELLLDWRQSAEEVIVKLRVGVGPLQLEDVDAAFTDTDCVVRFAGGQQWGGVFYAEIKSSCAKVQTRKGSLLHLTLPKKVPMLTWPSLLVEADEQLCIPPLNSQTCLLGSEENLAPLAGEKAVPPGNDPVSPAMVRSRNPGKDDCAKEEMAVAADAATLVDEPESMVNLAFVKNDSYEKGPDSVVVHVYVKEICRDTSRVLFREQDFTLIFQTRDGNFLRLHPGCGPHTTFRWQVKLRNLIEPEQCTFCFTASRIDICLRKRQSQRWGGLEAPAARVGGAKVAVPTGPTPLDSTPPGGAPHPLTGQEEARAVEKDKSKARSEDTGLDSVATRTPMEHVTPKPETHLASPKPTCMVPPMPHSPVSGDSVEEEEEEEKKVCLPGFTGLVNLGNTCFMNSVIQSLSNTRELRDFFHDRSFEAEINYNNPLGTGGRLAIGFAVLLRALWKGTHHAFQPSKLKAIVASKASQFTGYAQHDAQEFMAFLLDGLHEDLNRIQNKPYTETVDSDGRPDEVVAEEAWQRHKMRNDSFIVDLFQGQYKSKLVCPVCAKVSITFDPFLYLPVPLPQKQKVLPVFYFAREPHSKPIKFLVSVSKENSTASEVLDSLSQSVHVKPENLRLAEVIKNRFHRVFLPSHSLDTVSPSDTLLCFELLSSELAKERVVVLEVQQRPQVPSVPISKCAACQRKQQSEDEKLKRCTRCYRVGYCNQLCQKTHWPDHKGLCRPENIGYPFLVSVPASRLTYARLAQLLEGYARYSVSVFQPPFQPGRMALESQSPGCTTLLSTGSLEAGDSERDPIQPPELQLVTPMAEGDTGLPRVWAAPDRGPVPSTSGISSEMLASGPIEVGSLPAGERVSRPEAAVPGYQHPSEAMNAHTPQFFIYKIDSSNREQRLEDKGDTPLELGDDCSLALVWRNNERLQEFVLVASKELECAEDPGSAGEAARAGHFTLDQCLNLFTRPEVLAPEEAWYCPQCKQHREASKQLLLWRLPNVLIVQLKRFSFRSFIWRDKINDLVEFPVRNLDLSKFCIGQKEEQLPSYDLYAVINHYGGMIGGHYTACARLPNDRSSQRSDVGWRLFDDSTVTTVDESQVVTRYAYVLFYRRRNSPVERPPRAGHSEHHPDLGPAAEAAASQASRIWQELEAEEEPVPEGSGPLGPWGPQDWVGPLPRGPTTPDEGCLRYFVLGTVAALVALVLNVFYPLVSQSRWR
Procedure, shortened: (§1)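 Using Biotin-Ahx-Ub-VS at 0.5 µM final for 1 h, DUBs were labelled in HEK293T lysate (495 µg per sample) that had first been treated in triplicate with fragment at 200 µM or vehicle for 3 h. NeutrAvidin enrichment, LysC and trypsin digestion and diaPASEF LC-MS/MS followed. Spectronaut label-free quantities were global-median-normalised. Values are average log2 fragment/vehicle ratios by unpaired t-test, using proteins with ≥2 unique peptides.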

USP22 = molecular target: T2, USP22 (UniProt Q9UPT9)
T2 sequence (whole entry): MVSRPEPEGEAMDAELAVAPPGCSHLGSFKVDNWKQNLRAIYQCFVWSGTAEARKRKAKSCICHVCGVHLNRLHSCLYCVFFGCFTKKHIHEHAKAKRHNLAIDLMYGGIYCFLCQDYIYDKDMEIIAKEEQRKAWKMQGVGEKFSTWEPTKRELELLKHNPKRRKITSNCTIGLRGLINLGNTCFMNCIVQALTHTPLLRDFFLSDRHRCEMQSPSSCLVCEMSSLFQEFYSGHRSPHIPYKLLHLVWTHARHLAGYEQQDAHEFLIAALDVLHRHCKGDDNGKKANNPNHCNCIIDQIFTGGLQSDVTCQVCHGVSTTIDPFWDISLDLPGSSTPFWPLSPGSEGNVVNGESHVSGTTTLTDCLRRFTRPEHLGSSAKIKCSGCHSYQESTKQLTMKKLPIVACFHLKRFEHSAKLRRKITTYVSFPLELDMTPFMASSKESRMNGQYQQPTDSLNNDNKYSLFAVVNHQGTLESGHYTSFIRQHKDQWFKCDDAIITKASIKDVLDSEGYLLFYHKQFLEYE
Procedure, shortened: as §1

USP24 = USP24 (UniProt Q9UPU5)
USP24, sequence (Q9UPU5 whole entry): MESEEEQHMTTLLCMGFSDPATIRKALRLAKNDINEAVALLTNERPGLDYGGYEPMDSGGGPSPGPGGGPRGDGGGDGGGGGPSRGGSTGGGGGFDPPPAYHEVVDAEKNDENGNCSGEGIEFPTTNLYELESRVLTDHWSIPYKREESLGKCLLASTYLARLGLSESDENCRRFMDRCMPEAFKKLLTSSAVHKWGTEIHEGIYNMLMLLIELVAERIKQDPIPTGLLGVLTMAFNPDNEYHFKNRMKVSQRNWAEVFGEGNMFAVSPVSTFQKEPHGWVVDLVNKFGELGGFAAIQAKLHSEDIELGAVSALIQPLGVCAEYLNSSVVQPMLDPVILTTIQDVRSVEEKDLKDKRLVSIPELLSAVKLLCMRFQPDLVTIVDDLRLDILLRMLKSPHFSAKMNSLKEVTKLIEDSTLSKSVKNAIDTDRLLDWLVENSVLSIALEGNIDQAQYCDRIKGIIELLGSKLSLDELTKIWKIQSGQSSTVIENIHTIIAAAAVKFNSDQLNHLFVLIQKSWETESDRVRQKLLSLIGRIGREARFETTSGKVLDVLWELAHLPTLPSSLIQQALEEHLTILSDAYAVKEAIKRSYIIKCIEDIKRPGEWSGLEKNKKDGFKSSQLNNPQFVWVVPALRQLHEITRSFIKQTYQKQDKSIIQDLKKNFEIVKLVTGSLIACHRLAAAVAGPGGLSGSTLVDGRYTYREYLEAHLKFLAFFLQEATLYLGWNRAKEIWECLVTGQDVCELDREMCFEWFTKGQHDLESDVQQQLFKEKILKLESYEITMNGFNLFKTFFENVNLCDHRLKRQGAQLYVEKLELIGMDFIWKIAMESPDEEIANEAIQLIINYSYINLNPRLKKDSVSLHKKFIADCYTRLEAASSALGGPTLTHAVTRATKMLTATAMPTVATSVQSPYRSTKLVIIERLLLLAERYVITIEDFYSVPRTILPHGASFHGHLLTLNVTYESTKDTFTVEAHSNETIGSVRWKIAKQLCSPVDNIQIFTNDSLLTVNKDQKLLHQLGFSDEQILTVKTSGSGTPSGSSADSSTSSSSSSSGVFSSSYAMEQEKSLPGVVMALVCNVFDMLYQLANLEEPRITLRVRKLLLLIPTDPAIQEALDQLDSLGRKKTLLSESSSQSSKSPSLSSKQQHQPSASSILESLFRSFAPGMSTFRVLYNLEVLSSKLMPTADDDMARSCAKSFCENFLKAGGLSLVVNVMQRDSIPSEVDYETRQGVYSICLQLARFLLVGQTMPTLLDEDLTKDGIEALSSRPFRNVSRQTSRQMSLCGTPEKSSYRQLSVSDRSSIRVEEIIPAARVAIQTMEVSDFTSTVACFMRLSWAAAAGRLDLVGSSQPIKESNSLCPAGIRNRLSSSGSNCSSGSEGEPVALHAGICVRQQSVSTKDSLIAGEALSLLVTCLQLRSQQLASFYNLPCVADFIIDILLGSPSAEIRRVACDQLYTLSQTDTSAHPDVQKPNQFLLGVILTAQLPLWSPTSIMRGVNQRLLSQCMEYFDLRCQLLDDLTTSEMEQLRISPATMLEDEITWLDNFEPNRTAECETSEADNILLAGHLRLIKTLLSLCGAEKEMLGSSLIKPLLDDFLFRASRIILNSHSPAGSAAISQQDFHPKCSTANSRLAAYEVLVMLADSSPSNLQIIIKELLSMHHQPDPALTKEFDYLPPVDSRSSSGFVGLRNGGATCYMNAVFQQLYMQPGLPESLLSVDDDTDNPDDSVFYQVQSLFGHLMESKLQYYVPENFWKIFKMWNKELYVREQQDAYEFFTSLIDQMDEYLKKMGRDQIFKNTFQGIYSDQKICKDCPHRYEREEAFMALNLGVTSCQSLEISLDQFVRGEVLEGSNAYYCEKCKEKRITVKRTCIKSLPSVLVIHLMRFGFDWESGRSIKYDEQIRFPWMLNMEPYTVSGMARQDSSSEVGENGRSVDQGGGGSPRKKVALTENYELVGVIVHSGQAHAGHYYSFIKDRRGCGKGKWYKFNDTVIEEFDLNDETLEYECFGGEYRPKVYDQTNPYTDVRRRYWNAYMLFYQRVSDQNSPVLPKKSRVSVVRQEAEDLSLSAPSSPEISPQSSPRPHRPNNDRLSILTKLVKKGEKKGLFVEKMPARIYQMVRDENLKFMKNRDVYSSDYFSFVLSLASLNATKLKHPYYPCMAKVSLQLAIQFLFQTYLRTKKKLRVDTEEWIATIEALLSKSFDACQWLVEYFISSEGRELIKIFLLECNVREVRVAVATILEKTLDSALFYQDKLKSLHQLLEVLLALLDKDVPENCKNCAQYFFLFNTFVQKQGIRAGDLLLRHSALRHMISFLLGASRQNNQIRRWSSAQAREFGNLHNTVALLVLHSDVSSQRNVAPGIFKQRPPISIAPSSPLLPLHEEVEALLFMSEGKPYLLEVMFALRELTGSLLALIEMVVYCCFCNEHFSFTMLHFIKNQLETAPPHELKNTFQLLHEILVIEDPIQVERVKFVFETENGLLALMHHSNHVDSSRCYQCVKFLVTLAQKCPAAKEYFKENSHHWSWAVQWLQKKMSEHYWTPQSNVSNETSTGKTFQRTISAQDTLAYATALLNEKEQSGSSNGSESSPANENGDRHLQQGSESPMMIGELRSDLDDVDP
Procedure, shortened: as §1

USP25 = molecular target: T3, USP25 (UniProt Q9UHP3)
T3 sequence (whole entry): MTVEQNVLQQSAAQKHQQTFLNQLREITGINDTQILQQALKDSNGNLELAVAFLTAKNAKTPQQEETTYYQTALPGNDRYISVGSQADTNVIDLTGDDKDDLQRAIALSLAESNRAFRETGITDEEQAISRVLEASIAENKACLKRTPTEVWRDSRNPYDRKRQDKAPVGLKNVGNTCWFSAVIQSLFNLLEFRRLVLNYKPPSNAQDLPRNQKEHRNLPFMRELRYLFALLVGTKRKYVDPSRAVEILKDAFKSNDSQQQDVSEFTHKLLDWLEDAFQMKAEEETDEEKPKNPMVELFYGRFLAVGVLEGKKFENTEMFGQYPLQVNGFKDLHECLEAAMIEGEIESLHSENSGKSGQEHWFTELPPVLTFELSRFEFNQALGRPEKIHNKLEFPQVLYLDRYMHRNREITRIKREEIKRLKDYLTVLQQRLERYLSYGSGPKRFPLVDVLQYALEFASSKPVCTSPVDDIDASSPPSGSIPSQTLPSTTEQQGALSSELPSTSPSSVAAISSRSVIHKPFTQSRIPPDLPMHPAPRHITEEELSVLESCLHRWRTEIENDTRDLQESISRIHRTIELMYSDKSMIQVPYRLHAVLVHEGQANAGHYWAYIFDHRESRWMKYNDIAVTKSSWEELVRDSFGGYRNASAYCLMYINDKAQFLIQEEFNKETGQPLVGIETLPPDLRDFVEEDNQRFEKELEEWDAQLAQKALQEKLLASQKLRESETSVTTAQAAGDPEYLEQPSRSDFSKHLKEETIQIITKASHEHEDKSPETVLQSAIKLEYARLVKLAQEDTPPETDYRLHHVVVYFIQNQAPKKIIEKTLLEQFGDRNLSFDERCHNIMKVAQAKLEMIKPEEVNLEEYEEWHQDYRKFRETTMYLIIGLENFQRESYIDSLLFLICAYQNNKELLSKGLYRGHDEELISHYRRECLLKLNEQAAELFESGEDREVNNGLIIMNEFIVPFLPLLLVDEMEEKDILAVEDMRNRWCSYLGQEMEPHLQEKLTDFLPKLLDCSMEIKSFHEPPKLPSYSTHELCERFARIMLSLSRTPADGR
Procedure, shortened: as §1

USP28 = molecular target: T4, USP28 (UniProt Q96RU2)
T4 sequence (whole entry): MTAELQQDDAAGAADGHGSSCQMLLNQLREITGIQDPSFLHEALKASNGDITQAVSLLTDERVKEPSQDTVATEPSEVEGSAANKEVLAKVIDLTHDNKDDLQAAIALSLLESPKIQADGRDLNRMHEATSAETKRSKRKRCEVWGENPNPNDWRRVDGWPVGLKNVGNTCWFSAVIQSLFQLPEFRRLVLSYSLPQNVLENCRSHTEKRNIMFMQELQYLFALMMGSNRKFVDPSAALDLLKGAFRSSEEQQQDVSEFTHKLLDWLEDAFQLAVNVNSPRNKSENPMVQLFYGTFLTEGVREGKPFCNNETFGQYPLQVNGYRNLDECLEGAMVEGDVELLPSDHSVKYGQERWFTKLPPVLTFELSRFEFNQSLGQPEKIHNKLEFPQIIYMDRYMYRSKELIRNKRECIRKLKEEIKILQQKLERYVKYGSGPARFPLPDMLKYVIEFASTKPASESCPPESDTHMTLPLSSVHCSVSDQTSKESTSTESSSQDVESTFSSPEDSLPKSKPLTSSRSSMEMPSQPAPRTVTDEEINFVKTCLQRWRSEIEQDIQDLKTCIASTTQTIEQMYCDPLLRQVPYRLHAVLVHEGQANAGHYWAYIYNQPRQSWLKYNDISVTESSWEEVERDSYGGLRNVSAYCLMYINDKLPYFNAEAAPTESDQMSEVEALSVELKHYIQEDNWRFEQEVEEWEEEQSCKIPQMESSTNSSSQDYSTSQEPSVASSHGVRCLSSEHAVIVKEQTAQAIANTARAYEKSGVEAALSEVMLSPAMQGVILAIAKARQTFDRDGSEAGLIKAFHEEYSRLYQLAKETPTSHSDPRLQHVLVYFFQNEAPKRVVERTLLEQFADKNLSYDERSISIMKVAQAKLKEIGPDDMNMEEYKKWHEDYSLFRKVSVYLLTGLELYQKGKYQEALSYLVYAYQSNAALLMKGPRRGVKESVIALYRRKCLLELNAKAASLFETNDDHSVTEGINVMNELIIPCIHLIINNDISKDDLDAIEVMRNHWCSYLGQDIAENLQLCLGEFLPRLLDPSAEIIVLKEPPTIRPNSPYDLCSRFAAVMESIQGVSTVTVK
Procedure, shortened: as §1

Measured: log2 ratio of Biotin-Ahx-Ub-VS probe labelling

O=C(CCl)NCc1ccc(Cl)cc1
inactive: USP19 -0.0819 | USP22 -0.199 | USP24 -0.0304 | USP25 -0.395 | USP28 -0.414
